Measurements: PubChem BioAssay (NCI)
The panel holds about 83,000 compounds, 20% with a hit somewhere; the sample as a whole holds those more often.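 Testing used 96-well plates and a 48-hour single-concentration exposure. Example: -40 means 40% of the starting cells died.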 Unmarked numbers belong to inactive results. Active and inactive are the calls of the source. The calls were made as follows: active = growth percent below 10; inactive = the rest.

Columns and labels:
Experiment in all cases: NCI-60 one-dose screen, 48 h (100 = growth as untreated, 0 = no growth, -100 = all killed)
SK-MEL-2 melanoma = details: 10 µM
EKVX NSCLC = details: 10 µM
SN12C renal = details: 10 µM
UO-31 renal = details: 10 µM
TK-10 renal = details: 10 µM unless noted
ACHN renal = details: 10 µM
CAKI-1 renal = details: 10 µM
A498 renal = details: 10 µM
CCRF-CEM leukemia = details: 10 µM
MOLT-4 leukemia = details: 10 µM

| Compound | growth (SK-MEL-2 melanoma) | growth (EKVX NSCLC) [%] | growth (SN12C renal) [%] | growth (UO-31 renal) [%] | growth (TK-10 renal) | growth (ACHN renal) [%] | growth (CAKI-1 renal) | growth (A498 renal) | growth (CCRF-CEM leukemia) | growth (MOLT-4 leukemia) [%] |
| --- | --- | --- | --- | --- | --- | --- | --- | --- | --- | --- |
| CC1OC(Oc2c(-c3ccc(O)c(O)c3)oc3cc(O)cc(O)c3c2=O)C(O)C(O)C1O (stereo not drawn) | 104% | 110 | 102 | 92.5 | 103% | 113 | 102% | 99.5% | 106% | 108 |
| CC1SC(N)=NC1=O (stereo not drawn) | 111% | 96.2 | 120 | 92.2 | 108% | 108 | 103% | 107% | 99.3% | 122 |
| O=C(/C=C/C(=O)c1ccccc1)c1ccccc1 | 119% | 102 | 108 | 97.6 | 86.9% | 90.1 | 94.9% | 85.2% | 37.9% | 79.2 |
| CC(=O)Nc1cccc(Cl)c1C | 100% | 101 | 99.7 | 85.3 | 95.5% | 106 | 97.7% | 93.3% | – | – |
| CCCCOC(OCCCC)c1ccccc1 | 108% | 110 | 101 | 98.4 | 107% | 109 | 96.3% | 84.7% | 105% | 106 |
| OCc1ccc(-c2ccc(-c3ccc(CO)s3)o2)s1 | 79.7% | 99.9 | 55.7 | 41.4 | -20.9% (active) | 63.7 | -54.3% (active) | -89.1% (active) | 41.5% | 33.1 |
| O=C1Cc2cc(O)ccc2O1 | 101% | 104 | 102 | 83.7 | 115% | 105 | 103% | 92.7% | 94% | 91.2 |
| Cc1cc(=O)[nH]c(NN=C2CCCC2)n1 | 107% | 107 | 104 | 91.2 | 122% | 108 | 100% | 129% | 102% | 101 |
| CCOC(=O)c1ccc(Nc2sc(C(=O)c3cccc([N+](=O)[O-])c3)c(N)c2C#N)cc1 | 33% | 62.1 | 52.9 | 31.1 | 74.1% | 41.3 | -17.8% (active) | 38.4% | 5.1% (active) | 23.6 |
| CC(=O)c1c[nH]c2ccccc12 | 161% | 99.2 | 99.2 | 74.7 | 108% | 107 | 80.1% | 103% | 102% | 104 |
| O=C1C=CC2=C3c4cc(O)c(O)cc4CC3(O)COC2=C1O (stereo not drawn) | 87.3% | 101 | 104 | 86.6 | 101% | 111 | 111% | 99.1% | 104% | 103 |
| O=C1N(C[P+](c2ccccc2)(c2ccccc2)c2ccccc2)CCCN1C[P+](c1ccccc1)(c1ccccc1)c1ccccc1 | 122% | 97 | 97.3 | 87.1 | 106% | 97.1 | 89.4% | 85.5% | 107% | 97.7 |
| CCOC(=O)c1[nH]c(C)c(C(=O)O)c1C | 124% | 105 | 99.5 | 84.7 | 104% | 102 | 97.3% | 102% | 89.6% | 91.9 |
| O=C1c2ccccc2C(=O)N1OCc1ccccc1 | 96.7% | 98.7 | 110 | 79.1 | 133% | 101 | 95.2% | 134% | 97.3% | 93.7 |
| CCn1c(=O)n(C)c2c(=O)n(C)c(=O)n(C)c21 | 104% | 103 | 105 | 87.4 | 102% | 105 | 98.3% | 91.7% | 98.2% | 101 |
| NC(=O)c1ccc(N=C(N)N=C(N)N)cc1 | 121% | 73.5 | 110 | 78.5 | 77.5% | 112 | 93.4% | 106% | 99.6% | 103 |
| Cc1cc(C)cc(NCCC#N)c1 | 98.3% | 103 | 110 | 96.5 | 129% | 107 | 107% | 111% | 96.8% | 91.4 |
| CCC(C)(O)c1ccc(C)cc1 (stereo not drawn) | 98% | 109 | 102 | 91.4 | 99.6% | 108 | 104% | 96.9% | 99.3% | 95.6 |
| CC(C)C(C#N)(C(C)C)C(C)C | 98% | 96.7 | 99.9 | 81.5 | 96% | 108 | 95.6% | 98.3% | 102% | 104 |
| CCC/C=C(/C(C)=O)C(=O)OCC | 132% | 168 | 101 | 101 | 139% | 103 | 128% | 132% | 143% | 135 |
| CCOC(=O)C(CCC(C)C)C(=O)OCC | 97.5% | 99.3 | 109 | 84.7 | 86.8% | 101 | 100% | 91.3% | 99.9% | 83.8 |
| Cc1ccc(N)cc1[N+](=O)[O-] | 128% | 113 | 109 | 83.3 | 107% | 108 | 102% | 117% | 84.6% | 76.3 |
| O=C(O)C(O)c1ccccc1 (stereo not drawn) | 104% | 99.9 | 106 | 84.5 | 103% | 103 | 96.8% | 93.9% | 106% | 102 |
| Oc1ccc(O)cc1 | 104% | 113 | 106 | 82 | 128% | 85.4 | 97.9% | 115% | 62.7% | 78.6 |
| Nc1ccc(C(=O)c2ccc(N)c(Br)c2)cc1Br | 8.1% (active) | 50.9 | 29.2 | 58.8 | 22.5% | 33.4 | 42.9% | 28.6% | 13.4% | 35.5 |
| O/N=C/c1ccc(O)cc1O | 92.9% | 102 | 98 | 99 | 102% | 95.9 | 101% | 85.9% | 86.5% | 102 |
| C[C@]12CC[C@@H]3c4ccc(OCC(=O)O)cc4CC[C@H]3[C@@H]1CCC2=O | 105% | 117 | 102 | 86.1 | 103% | 96.9 | 113% | 78.1% | 116% | 86.2 |
| CCOC(=O)Nc1nn[nH]n1 | 109% | 112 | 103 | 96.6 | 114% | 100 | 113% | 83.8% | 95% | 98.4 |
| CC(=O)c1ccc(C(C)(C)C)cc1 | 102% | 106 | 97 | 82.7 | 105% | 97.7 | 92.7% | 123% | 88.4% | 98.9 |
| O=C(O)C(c1ccccc1)C(O)c1ccccc1 (stereo not drawn) | 99.6% | 108 | 98.2 | 94.4 | 108% | 96.6 | 100% | 69.8% | 99.8% | 87.5 |
